# Results from ChEMBL document CHEMBL3988442, “University of Dundee, Small-Polar-MMV Screening Library” (2021).
# Target: AMP-activated protein kinase, AMPK (Homo sapiens) (UniProt P54646+O43741+P54619+Q9UGJ0+Q9Y478+Q13131+Q9UGI9)
# Test: AMP-dependent Kinase enzyme assay. An in vitro enzyme assay that detects ADP turnover that is directly proportional to AMPK activity. This uses naive AMPK that is activated during the assay with MK-8722
# Type: functional
# Parameters: scale not given: direction of the effect not stated beside the values
# Settings: 30 µM
row,SMILES,Percent Effect
1,Cc1cc(C[S+]([O-])Cc2ccccc2F)no1 (stereo not given),13.9%
2,O=C(C1CCCO1)N1CCC(Cn2cc(C3CCCC3)nn2)CC1 (stereo not given),3.98%
3,Cc1ccccc1SCC(=O)N[C@H]1CC[C@H](n2cnnc2)CC1,1.98%
4,Cc1cc(C)n(C2CCN(C(=O)c3cn4ccsc4n3)C2)n1 (stereo not given),-11.9%
5,Cc1ccc(CNc2cc3c(cc2Cl)NC(=O)CO3)cc1C,-0.667%
6,NC(=O)[C@@H]1Cc2ccccc2N1C(=O)C1CC(c2ccccc2)=NO1 (stereo not given in full),11.5%
7,CC(C)Cn1ncc(C(=O)NS(=O)(=O)c2ccccc2)c1C1CC1,4.86%
8,CC(=O)N1CCC(NC(=O)CN2CCCc3c(F)ccc(C)c32)CC1,3.84%
9,CC(=O)Nc1ccc(CNC(=O)CNCc2sc(C)nc2C)cc1,3.71%
10,CN(C)c1ccc(C(=O)N2CCC(c3cc4ncccc4[nH]3)CC2)cc1,21.8%
11,CCCC1(CO)CCCN(C(=O)CNC(N)=O)C1 (stereo not given),8.45%
12,CN1CCC(c2n[nH]c(=O)n2-c2cccc(Cl)c2)CC1,65.1%
13,Cc1cc(NC(C)c2csc(C)n2)n2nc(C)c(C)c2n1 (stereo not given),10%
14,Cc1ccc(-c2noc(C3CCN3C(=O)c3ccc(=O)[nH]n3)n2)s1 (stereo not given),19.2%
15,Cn1cc(CN(C(=O)c2ccc3ncsc3c2)C2CC2)cn1,10.2%
16,Cc1nn(C)cc1C(=O)N1CCC(C(=O)c2nc3ccccc3s2)CC1,20.7%
17,NC(=O)CNC(=O)c1cc(Cn2cnc3ccccc32)[nH]n1,-3.37%
18,NC(=O)c1csc(N2C[C@@H](CN3CCOCC3)[C@@H](CO)C2)n1,3.19%
19,COC(=O)[C@@H]1C[C@@H](O)CN1Cc1ccn(-c2ccc(F)cc2)n1,-3.45%
20,Cc1nn2cccnc2c1C(=O)NCc1ccccc1OCC1CC1,2.06%

row,SMILES,Percent Effect
1,CC(C)c1noc(C(C)N2CCC(c3nc4ccccc4[nH]3)CC2)n1 (stereo not given),0.872%
2,CC(O)CN1CCN(Cc2coc(-c3ccccc3Cl)n2)CC1 (stereo not given),-13.3%
3,Cc1cc(CN(C)C(=O)c2cc(COc3ccccc3)[nH]n2)n[nH]1,1.22%
4,CN(C)c1cccc(C(=O)Nc2ccn(CCc3ccncc3)n2)c1,12.1%
5,O=C(c1coc(-c2ccccc2)n1)N1CCCCC1,0.702%
6,Cc1ccc(C2CSCCN2CCS(C)(=O)=O)cc1 (stereo not given),-3.45%
7,Cc1nc2n(n1)CC(NCc1c(Cl)ccc3cccnc13)CC2 (stereo not given),11.7%
8,CN(Cc1ccc(C#N)cc1)C(=O)c1ccn(C)c(=O)c1,5.01%
9,COCCN(C)C[C@@H]1CN(c2nc(C)cc(C)n2)C[C@@H]1CO,2.16%
10,Cc1cc(CN(C)C(C(=O)O)c2cccc(C(F)(F)F)c2)on1 (stereo not given),3.9%
11,O=C(NCc1nnc2n1CCC2)c1cn(-c2ccccc2Br)nn1,12%
12,O=C(O)CCn1ccc2c(nnc3c(-c4ccc(F)cc4)cnn32)c1=O,18.8%
13,CC(=O)NCc1ccc(C(=O)N2CCCc3c(F)ccc(C)c32)cc1,-0.0493%
14,Cc1nc(CN(C)S(=O)(=O)c2ccccc2Br)no1,6.12%
15,CCc1nc(CCNc2ncccc2S(N)(=O)=O)sc1C,-3.81%
16,Cc1ccc2nc(CN3CCCCC3C(=O)N3CCOCC3)cn2c1 (stereo not given),8.07%
17,CC(CC(=O)c1ccco1)NC(=O)c1ccon1 (stereo not given),9.56%
18,COCCCC1CCCCN1Cc1cn2cc(C)ccc2n1 (stereo not given),7.53%
19,CN(C)C1CCN(c2cc(-c3ccccc3)nc3ccnn23)C1 (stereo not given),-0.347%
20,Fc1cc(CCNc2ccc3nccn3n2)c2c(c1)COCO2,17.6%
